# Source: PubChem BioAssay
# RGS12 GoLoco inh – RGS12 GoLoco-Gai1 interaction inhibition; P63096; Gai1:RGS12 GoLoco peptide FP, rhodamine, 10 min; Potency, µM (series often up to 61.6 µM), inactives show at the highest dose activity, negative = inhibition, most hits filed as inhibitors; hit rate 0.44% among 230,000; AID 880; active means well fitted inhibition curve with a large enough effect, not every such curve was filed as active; inactive means no such curve, though single readings can be large or run the other way; further: nearly all actives have a fitted effect of over 30% in size
# Tau fluor cs – counter-screen for tau fibril formation inhibitors; tau K18 P301L Alexa594 fluorescence, heparin fibrillization; Potency, µM (titrated, usually from 57.7 µM), without a hit: top-dose activity change, negative = decrease; hit rate 0.93% among 280,000; AID 1463; further: nearly all actives have a fitted effect of over 55% in size
#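 Human K18 P301L tau (15 uM unlabeled plus 0.24 uM Alexa 594-labeled, final) in 100 mM sodium acetate pH 7 was mixed with compound and 20 uM heparin and incubated 6 hr at 37 C.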
# Tau fibril FP – tau fibrillization inhibition (FP); P10636; Potency, µM (highest dose often 57.7 µM), for inactives: at the top dose activity, negative = inhibition, most hits filed as inhibitors; K18 P301L tau heparin fibrillization, Alexa594 FP, 6 h; hit rate 0.39% among 280,000; further: nearly all actives have a fitted effect of over 55% in size
# Target sequence (P10636 561-689 P618L limits assumed): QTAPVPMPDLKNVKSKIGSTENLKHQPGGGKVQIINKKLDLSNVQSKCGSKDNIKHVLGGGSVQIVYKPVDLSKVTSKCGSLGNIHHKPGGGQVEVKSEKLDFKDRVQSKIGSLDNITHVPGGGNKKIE
#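 K18 P301L tau (15 uM unlabeled/0.24 uM Alexa 594-labeled, final) + compound + heparin 20 uM final; 100 mM NaOAc pH 7; 6 hr 37 C; ThT 30 uM final added, 1 hr RT; FP ex 555/em 632 nm.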
# Tau ThT inhib – blocks human tau fibril formation measured by thioflavin T | P10636 | recombinant tau K18 P301L, heparin-induced fibrillization, ThT fluorescence | Potency, µM (titrated, usually from 57.4 µM), for the others: at the top dose activity, negative = inhibition, actives largely listed as inhibitors | hit rate 2.1% among 270,000 | AID 1460; further: nearly all actives have a fitted effect of over 55% in size
#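 ThT emission at 510 nm, taken 1 hr after adding 30 uM dye, quantifies aggregates formed when 20 uM heparin acts on human tau K18 P301L for 6 hr at 37 C.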
# KDM4E inh – inhibitors of human JMJD2E histone demethylase; JMJD2E catalytic domain, FDH-coupled NADH fluorescence (FDH is formaldehyde dehydrogenase); Potency, µM (titrated, usually from 57.1 µM), without a hit: at the highest dose activity change, negative = inhibition, actives largely listed as inhibitors; hit rate 1.6% among 230,000; AID 2147; active means well fitted inhibition curve with a large enough effect, not every such curve was filed as active; inconclusive means small, poorly fitted or top-dose-only effect, or another doubt; inactive means no such curve, though single readings can be large or run the other way;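 further: 0% = wells with enzyme and -100% = buffer wells without enzyme; nearly all actives have a fitted effect of over 50% in size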
# Target sequence (B2RXH2 1-337 limits assumed): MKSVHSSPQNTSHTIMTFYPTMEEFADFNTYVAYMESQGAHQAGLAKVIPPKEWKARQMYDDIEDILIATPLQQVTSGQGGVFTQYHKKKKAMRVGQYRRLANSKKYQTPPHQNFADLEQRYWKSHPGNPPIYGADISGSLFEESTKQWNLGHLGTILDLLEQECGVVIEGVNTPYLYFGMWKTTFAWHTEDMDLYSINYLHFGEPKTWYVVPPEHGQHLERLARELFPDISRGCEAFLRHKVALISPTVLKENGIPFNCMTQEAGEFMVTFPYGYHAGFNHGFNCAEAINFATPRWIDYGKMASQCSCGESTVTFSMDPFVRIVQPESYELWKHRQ
# * = called active by the depositor; ? = inconclusive; · = no result shown; ! = a repeat was not active; [ ] = remark or other dose. Rows were chosen to be rich in hits. Some 3.4% of all compounds tested hit in one or more screens of this group. Unless noted, the call rests on the fitted dose curve; in most records, active means well fitted curve in the direction sought with a large enough effect; inconclusive means small, poorly fitted or top-dose-only effect, or another doubt; inactive means no such curve, though single readings can be large; an effect the other way counts as inactive or inconclusive. Unless noted, on the % scale 0 is the no-effect control and ±100 the full control effect; potency means the concentration at half of the fitted maximal effect.
SMILES,RGS12 GoLoco inh,Tau fluor cs,Tau fibril FP,Tau ThT inhib,KDM4E inh
O=C(NCCc1ccccc1)C(=O)NCC(c1cccnc1)N1CCN(c2ccc(F)cc2)CC1 (centres undefined),·,-29.9%,-3.3%,?,·
Cc1ccc(CSc2ccc3nnc(CCNS(=O)(=O)c4ccc(C)cc4)n3n2)cc1,·,-1.6%,9.0%,-8.3%,·
O=C(O)c1cc(-c2ccco2)nc2ccc(Br)cc12,-10.7%,?,?,15.8µM*!,?
COc1ccccc1NC(=O)c1nn(C)cc1Br,6.4%,-5.4%,-7.4%,-11.0%,-1.3%
CC(=O)Cn1cnc2c(sc3nc(C)cc(C)c32)c1=O,-3.1%,-2.8%,2.6%,-4.3%,-10.7%
COC(=O)c1cccc(N2C(=O)C(Cl)=C(N3CCOCC3)C2=O)c1,3.2%,?,28.2µM*,14.1µM*,-1.8%
CCOc1ccc(CCNC(=O)C2CCC(CNS(=O)(=O)c3ccc(Cl)cc3)CC2)cc1OCC (centres undefined),·,-1.5%,-4.4%,-11.4%,·
CN1C(=O)C(CC(=O)O)S/C1=N\N=C\c1ccc(O)cc1O (centres undefined),5.6%,-6.7%,0.9%,-12.6%,25.1µM*
CCC(C)S(=O)(=O)c1oc(-c2cccs2)nc1S(=O)(=O)c1ccccc1 (centres undefined),·,-12.0%,-15.9%,8.5%,·
O=C(CCCN1C(=O)/C(=C\c2cccs2)SC1=S)Nc1ccc(C(=O)O)cc1,8.9%,-24.3%,-0.9%,?,-1.4%
CN=c1scc(C)n1/N=C/c1cc(Br)c(O)c(OC)c1,-5.3%,?,5.9%,12.6µM*,-8.9%
C[N+]1(CC(=O)OCCCc2ccccc2)CCOCC1,12.6µM*,-2.8%,-3.8%,-7.7%,-23.6%
COc1ccc(-c2csc(Nc3ccc(S(=O)(=O)Nc4cc(OC)nc(OC)n4)cc3)n2)cc1,-6.6%,11.2µM*[quencher],2.7%,15.8µM*,-4.0%
COc1ccc(Nc2nc3ccccc3c(=O)s2)c(OC)c1,7.4%,-0.6%,6.6%,-0.6%,3.4%
O=C1CC(c2ccc(O)c(O)c2)Oc2cc(O)cc(O)c21 (centres undefined),-5.1%,-21.0%,-0.7%,?,28.2µM*
COC1=CC(=O)C(C(=O)c2ccccc2)=CC1=O,6.31µM*,6.31µM*[quencher],10µM*,3.16µM*,?
O=c1cc(-c2cccc(O)c2O)oc2ccccc12,-9.7%,?,2.9%,12.6µM*,7.08µM*
CCOc1ccc(NC(=O)C2CCCN(c3nn4cc(-c5ccc(OC)cc5)nc4s3)C2)cc1 (centres undefined),·,?,11.4%,?,·
COC(=O)C1=CN(c2cccc(C)c2)C=C(C(=O)OC)C1c1cc(OC)c(O)c([N+](=O)[O-])c1,8.4%,?,13.1%,15.8µM*,-15.0%
Cc1ccc(C=C2C(=O)c3ccccc3C2=O)o1,103.4%,3.6%,?,8.91µM*,-1.4%
COc1ccc(/C=C/C(=O)CC(=O)/C=C/c2cccc(O)c2OC)cc1O,141.0%,8.91µM*[quencher],-9.3%,1.26µM*,·
O=C(O)c1ccc2c(c1)C(=O)/C(=C/c1ccccc1)C2=O,-13.4%,-16.6%,-0.2%,?,-9.2%
Nc1c(C(=O)Nc2ccc(S(=O)(=O)N3CCCC3)cc2)sc2nc3ccc(OC(F)(F)F)cc3cc12,120.9%,-25.1%,13.3%,5.62µM*,1.5%
CCOc1ccc(CCNC(=O)Cn2ncc3c([nH]c4ccccc43)c2=O)cc1OCC,·,-1.3%,-7.6%,4.8%,·
O=c1oc2ccccc2c(O)c1C=NCc1ccccn1,6.1%,-9.3%,-2.4%,-19.5%,2.9%
SMILES,RGS12 GoLoco inh,Tau fluor cs,Tau fibril FP,Tau ThT inhib,KDM4E inh
Cc1ccc(NC(=O)CCC(=O)N/N=C/c2cc([N+](=O)[O-])ccc2O)cc1,1.1%,-11.3%,7.5%,?,?
CN(C)/C=N/c1sc2c(c1C#N)CCCC2,-8.2%,-14.0%,-0.8%,?,-8.1%
Cc1c(NC(=S)N/N=C/c2cc([N+](=O)[O-])ccc2O)c(=O)n(-c2ccccc2)n1C,11.0%,-26.4%,-1.4%,31.6µM*,8.91µM*
CCOc1ccc(CCNC(=O)c2cn(CC)c3ccc(S(=O)(=O)N4CCc5ccccc5C4)cc3c2=O)cc1OCC,·,-18.9%,-0.1%,-4.2%,·
Cn1cnnc1SCC(=O)c1ccc(O)c(O)c1,5.4%,0.9%,-1.7%,-2.1%,10µM*
N#Cc1nc(-c2ccco2)oc1N1CCC(C(N)=O)CC1,7.9%,-8.4%,-5.3%,-2.1%,3.55µM*
N#C/C(=C\c1ccc(N2CCOCC2)o1)C(=O)Nc1ccc(O)cc1,15.8%,-21.6%,-1.8%,14.1µM*,-5.0%
COC(=O)c1ccc(CSc2c(C(C)C)cnc3c2c(=O)n(C)c(=O)n3C)cc1,·,-6.1%,-2.6%,-5.4%,·
Cn1c(COc2ccc(Br)cc2)nnc1SC1CCc2ccccc2C1=O (centres undefined),-5.2%,?,?,31.6µM*,?
Cc1ccc(C)c(NC(=O)c2cc(-c3cccnc3)nc3ccccc23)c1,7.0%,-6.7%,-2.6%,-9.3%,5.1%
Nc1c2c(nc3ccc(Br)cc13)N(Cc1ccccc1)CC2,2.7%,?,16.0%,?,?
O=c1oc2ccccc2c(O)c1Cc1cc(Cl)c2cccnc2c1O,21.1%,?,?,14.1µM*,5.01µM*
Cn1c(O)c(N=Nc2ccc(F)cc2)c2ccccc21,-14.2%,-12.2%,-5.6%,12.6µM*,-25.3%
O=C(Cn1c(=O)n(-c2ccc(F)cc2)c(=O)c2sc3ccccc3c21)NC1CCCCC1,·,9.2%,?,16.1%,·
O=C(Nc1nnc(S(=O)(=O)N2CCCCC2)s1)c1ccc(Cl)cc1,·,-26.8%,4.1%,2µM*,·
O=C(CCC1N=C2c3ccccc3N=C(SCc3ccccc3F)N2C1=O)NCc1ccccc1 (centres undefined),·,4.8%,-7.2%,-7.9%,·
O=C(NCCn1cc(SCc2ccc(Cl)cc2)c2ccccc21)c1cccs1,·,8.91µM*[quencher],-19.4%,?,·
O=C(N/N=C/c1cc(Cl)cc([N+](=O)[O-])c1O)c1cc(-c2ccccn2)nc2ccccc12,24.1%,?,4.7%,8.91µM*,22.4µM*
COc1ccc(NC(=O)Cn2c(=O)n(C(C)C)c(=O)c3oc4ccccc4c32)cc1Cl,·,?,?,7.2%,·
C=CCn1c(N)c(C(=O)Nc2ccc(C)c(C)c2)c2nc3ccccc3nc21,19.1%,?,-15.3%,-4.4%,3.6%
COc1cc(/C=C(\C#N)c2nc3ccc(C)cc3[nH]2)cc([N+](=O)[O-])c1O,15.1%,8.91µM*[quencher],-0.7%,2µM*,-0.1%
CCOc1ccc(CCNC(=O)Cn2nnc(-c3ccc(C(F)(F)F)cc3)n2)cc1OCC,·,?,-5.9%,5.3%,·
C=C(C)COc1ccc(-c2[nH]ncc2-c2ccccc2OC)c(O)c1,9.4%,15.8µM*[quencher],-4.5%,?,-9.4%
COc1ccc(Nc2oc(COc3ccc(OC)cc3)nc2C#N)cc1,1.1%,28.2µM*[quencher],3.6%,?,-14.3%
Cc1ccc(NC(=O)c2cc(-c3ccco3)nc3ccccc23)cc1S(=O)(=O)N1CCOCC1,39.5%,?,7.3%,-13.8%,15.8µM*
